Laboratory results reported in PubChem BioAssay (EPA / NIEHS).
Where “and” joins values, the source holds several entries; their conditions need not be identical. Equal values may be shown once. Records with an inconclusive call do not appear. Calls of active or inactive are those of the source. Rule for the calls: active = hit-call score of the fitted dose curve at least 0.9, where 1 is the maximum; inconclusive = response in the unintended direction; inactive = score below 0.9.

Tests used:
[1] = ATG_XTT_Cytotoxicity: Cytotoxicity Assessment in the Attagene TRANS-FACTORIAL HepG2 Assay (AID 2283584);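 for AC50: XTT signal for cell number as viability in transfected HepG2 cells; cells exposed to compound for 24 h before reading; active means loss of viability signal versus DMSO baseline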
Procedure, shortened: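 HepG2 cells transiently transfected with GAL4-UAS multiple reporter units, dosed 24 h; cytotoxicity read by XTT as loss of signal versus DMSO baseline.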

[2] = TOX21_p53_BLA_p2_viability: Viability Assessment in the Tox21 HCT-116 p53 Agonism Beta-lactamase Assay, Phase 2 (AID 2283591);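 note: actives lower the ATP signal meaning cytotoxicity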
Procedure, shortened: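 HCT-116 p53-bla cells (4000/well) rested 5 h at 37C, then received compounds in DMSO (217-fold dilution) for 16 h at 37C, 5% CO2. After the CCF4 read, CellTiter-Glo was added; ATP luminescence was read after 30 min at room temperature.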

[3] = biological target: Cellular tumor antigen p53 (Homo sapiens) (UniProt P04637); test: TOX21_p53_BLA_p2_ratio: Tox21 HCT-116 p53 Agonism Beta-lactamase Assay, Ratio, Phase 2 (AID 2283592)
Chain of Cellular tumor antigen p53 (Homo sapiens) (P04637 whole entry, looked up): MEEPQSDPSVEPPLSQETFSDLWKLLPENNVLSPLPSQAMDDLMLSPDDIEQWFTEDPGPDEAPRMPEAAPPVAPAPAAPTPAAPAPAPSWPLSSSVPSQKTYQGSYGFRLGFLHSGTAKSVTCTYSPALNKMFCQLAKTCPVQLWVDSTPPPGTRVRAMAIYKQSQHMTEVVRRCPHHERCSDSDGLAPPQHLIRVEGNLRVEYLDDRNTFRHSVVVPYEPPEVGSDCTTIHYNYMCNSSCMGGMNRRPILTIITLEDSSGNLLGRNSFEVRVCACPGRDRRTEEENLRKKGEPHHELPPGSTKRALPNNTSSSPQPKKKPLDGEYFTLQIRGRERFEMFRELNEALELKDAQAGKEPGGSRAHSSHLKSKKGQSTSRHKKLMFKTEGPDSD
Procedure, shortened: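 First, HCT116 reporter cells settle for 5 h at 37C. Next, DMSO compound solutions are pinned in (217-fold dilution) and left 16 h. Finally, CCF4-AM substrate is loaded 2 h at room temperature and the 460/530 nm ratio read.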

[4] = TOX21_p53_BLA_p3_viability: Viability Assessment in the Tox21 HCT-116 p53 Agonism Beta-lactamase Assay, Phase 3 (AID 2283593);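 note: cells exposed to compound for 16 h before reading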
Procedure, shortened: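 HCT-116 cells (4000/well) rested 5 h at 37C, then got DMSO compounds by pin tool (217-fold dilution) for 16 h at 37C, 5% CO2. After the bla read, CellTiter-Glo was added and luminescence read at 30 min, room temperature.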

[5] = biological target: Cellular tumor antigen p53 (Homo sapiens) (UniProt P04637); test: TOX21_p53_BLA_p3_ratio: Tox21 HCT-116 p53 Agonism Beta-lactamase Assay, Ratio, Phase 3 (AID 2283596)
Procedure, shortened: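 Cells were seeded at 4000/well, rested 5 h at 37C, then dosed with DMSO compound solutions (217-fold dilution) for 16 h. CCF4-AM substrate was loaded for 2 h at room temperature, and the 460/530 nm emission ratio was fitted for gain of signal versus DMSO.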

[6] = TOX21_p53_BLA_p4_viability: Viability Assessment in the Tox21 HCT-116 p53 Agonism Beta-lactamase Assay, Phase 4 (AID 2283597);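 note: hits lower the luminescence signal meaning cytotoxicity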
Procedure, shortened: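 4000 HCT116 cells per well; 5 h attachment; compounds from DMSO, 217-fold dilution; 16 h at 37C. Then CCF4-AM, 2 h RT, followed by CellTiter-Glo, 30 min RT, luminescence. Decrease = cytotoxicity.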

[7] = biological target: Cellular tumor antigen p53 (Homo sapiens) (UniProt P04637); test: TOX21_p53_BLA_p5_ratio: Tox21 HCT-116 p53 Agonism Beta-lactamase Assay, Ratio, Phase 5 (AID 2283599)
Procedure, shortened: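 HCT-116 cells carrying a p53-inducible beta-lactamase reporter were seeded at 4000 cells/well and dosed after 5 h with compound in DMSO (217-fold dilution). After 16 h at 37C, CCF4-AM substrate was added for 2 h, and the 460/530 nm emission ratio was scored as gain-of-signal versus DMSO.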

[8] = TOX21_p53_BLA_p5_viability: Viability Assessment in the Tox21 HCT-116 p53 Agonism Beta-lactamase Assay, Phase 5 (AID 2283600)
Procedure, shortened: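 Decreased CellTiter-Glo luminescence denotes lost viability. Exposure: 16 h at 37C, 5% CO2, with compounds from DMSO stocks diluted 217-fold in wells of 4000 cells.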

[9] = biological target: Cellular tumor antigen p53 (Homo sapiens) (UniProt P04637); test: TOX21_p53_BLA_p4_ratio: Tox21 HCT-116 p53 Agonism Beta-lactamase Assay, Ratio, Phase 4 (AID 2283601)
Procedure, shortened: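 HCT116 cells carrying an inducible beta-lactamase reporter were plated at 4000 cells/well, rested 5 h, then exposed to compounds in DMSO (217-fold dilution) for 16 h at 37C. CCF4-AM substrate was loaded 2 h at room temperature; 460/530 nm emission ratio scored gain-of-signal versus DMSO.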

[10] = test system: Thyroperoxidase (TPO), gene 54314; test: CCTE_Simmons_AUR_rTPO: CCTE's Amplex UltraRed Assay for Thyroperoxidase (TPO) Inhibition, Simmons Lab (AID 2283662);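 for AC50: potency for loss of signal meaning inhibition of peroxidase activity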
Procedure, shortened: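 Rat thyroid microsomes (5 ug protein) were incubated with test compound (8 concentrations, 5 nM–87.5 uM final, 0.5% DMSO), 25 uM Amplex UltraRed and 300 uM H2O2 in 200 mM phosphate buffer for 30 min at 37C in the dark; fluorescence read at 544/590 nm.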

[11] = CCTE_Simmons_CellTiterGLO_HEK293T: Viability Assessment in CCTE's Assays for Thyroperoxidase (TPO) Inhibition, Simmons Lab (AID 2283665);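 for AC50: cells exposed to compound for 24 h before readout; actives reduce ATP signal below DMSO vehicle meaning cytotoxicity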
Procedure, shortened: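 Cells were seeded overnight, then exposed to an eight-point series up to 87.5 uM final for 24 hours. CellTiter-Glo reagent was added and luminescence read after 20 min, giving ATP-based viability versus DMSO.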

[12] = biological target: Luciferin 4-monooxygenase (Photinus pyralis) (UniProt P08659); test: CCTE_Simmons_QuantiLum_inhib_2: CCTE's Firefly Luciferase Inhibition Assay, Simmons Lab (AID 2283767);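 for AC50: potency for inhibitors that lower luciferase luminescence relative to DMSO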
Chain of Luciferin 4-monooxygenase (Photinus pyralis) (P08659 whole entry, looked up): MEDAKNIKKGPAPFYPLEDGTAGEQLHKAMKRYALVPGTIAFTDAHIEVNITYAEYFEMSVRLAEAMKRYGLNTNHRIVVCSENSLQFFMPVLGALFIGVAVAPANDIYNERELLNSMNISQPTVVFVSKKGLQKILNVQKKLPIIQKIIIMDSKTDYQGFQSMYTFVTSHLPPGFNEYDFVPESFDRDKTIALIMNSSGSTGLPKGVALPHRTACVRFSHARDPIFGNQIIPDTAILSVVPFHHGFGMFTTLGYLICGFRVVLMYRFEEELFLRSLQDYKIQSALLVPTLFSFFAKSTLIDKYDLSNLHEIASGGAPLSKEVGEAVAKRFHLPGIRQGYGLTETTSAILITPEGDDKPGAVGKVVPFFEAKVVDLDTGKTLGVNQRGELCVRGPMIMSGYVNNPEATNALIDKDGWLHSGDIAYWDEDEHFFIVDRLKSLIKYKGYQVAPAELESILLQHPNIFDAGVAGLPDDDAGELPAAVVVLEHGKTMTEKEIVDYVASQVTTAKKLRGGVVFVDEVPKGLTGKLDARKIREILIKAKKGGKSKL
Procedure, shortened: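 First, 5 ng purified luciferase in phosphate buffer with BSA is dispensed per well. Next, test chemicals (5 nM to 87.5 uM final, 0.5% DMSO) are added and incubated 30 min at 37C in darkness. Finally, luciferin reagent is injected and luminescence read kinetically.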

[13] = test system: chicken Androgen Receptor (AR), gene 422165; test: ATG_chAR_XSP1: Attagene TRANS-FACTORIAL Multi-Species (XSP1) HepG2 Assay for chicken Androgen Receptor (AR) (AID 2283768)
Procedure, shortened: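 Reporter mRNA read by RT-PCR with fluorescent labelling and capillary electrophoresis 24 h after chemical dosing of transiently transfected HepG2 cells. Chicken AR-Gal4 chimera, partially stimulated with 3 nM 6-alpha-fluorotestosterone; activity fitted upward relative to DMSO.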

[14] = test system: frog Androgen Receptor (AR), gene 399456; test: ATG_frAR_XSP1: Attagene TRANS-FACTORIAL Multi-Species (XSP1) HepG2 Assay for frog Androgen Receptor (AR) (AID 2283770)
Description: ATG_XSP1_multi-species_TRANS is a cell-based, multiplexed assay created by modifying the existing Attagene TRANS-FACTORIAL system to include a panel of nuclear receptors from some or all the following species: human (Homo sapiens), mouse (Mus musculus), frog (Xenopus laevis), zebrafish (Danio rerio), chicken (Gallus gallus), and turtle (Chrysemys picta). The ECOTOX-FACTORIAL format uses HepG2, a human liver cell line, with measurements taken at 24 hours after chemical dosing in a 24-well plate. Xsp1 included 3 nM 6-alpha-fluorotestosterone to partially stimulate the androgen receptor.ATG_frAR_XSP1 is one of 29 assay components measured or calculated from the ATG_XSP1_multi-species_TRANS assay. It is designed to make measurements of mRNA induction, a form of inducible reporter, as detected with fluorescence intensity signals by Reverse transcription polymerase chain reaction (RT-PCR) and Capillary electrophoresis technology.The assay endpoint ATG_frAR_XSP1 was analyzed in the positive analysis fitting direction relative to DMSO as the negative control and baseline of activity. […] Furthermore, this assay endpoint can be referred to as a primary readout, because this assay has produced multiple assay endpoints where this one serves a reporter gene function. […]

[15] = test system: zebrafish Androgen Receptor (AR), gene 100005148; test: ATG_zfAR_XSP1: Attagene TRANS-FACTORIAL Multi-Species (XSP1) HepG2 Assay for zebrafish Androgen Receptor (AR) (AID 2283771)
Procedure, shortened: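 Gain-of-signal versus DMSO was measured as reporter transcripts quantified by RT-PCR, fluorescent labelling and capillary electrophoresis after 24 h chemical exposure. The cells were HepG2 expressing a chimeric zebrafish AR-GAL4, co-stimulated with 3 nM 6-alpha-fluorotestosterone.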

[16] = biological target: zebrafish Estrogen Receptor (ESR1), esr1 (gene 259252) (UniProt P57717); test: ATG_zfER1_XSP1: Attagene TRANS-FACTORIAL Multi-Species (XSP1) HepG2 Assay for zebrafish Estrogen Receptor (ESR1) (AID 2283772)
Chain of zebrafish Estrogen Receptor (ESR1), esr1 (gene 259252) (P57717 whole entry, looked up, the tested form may be a part): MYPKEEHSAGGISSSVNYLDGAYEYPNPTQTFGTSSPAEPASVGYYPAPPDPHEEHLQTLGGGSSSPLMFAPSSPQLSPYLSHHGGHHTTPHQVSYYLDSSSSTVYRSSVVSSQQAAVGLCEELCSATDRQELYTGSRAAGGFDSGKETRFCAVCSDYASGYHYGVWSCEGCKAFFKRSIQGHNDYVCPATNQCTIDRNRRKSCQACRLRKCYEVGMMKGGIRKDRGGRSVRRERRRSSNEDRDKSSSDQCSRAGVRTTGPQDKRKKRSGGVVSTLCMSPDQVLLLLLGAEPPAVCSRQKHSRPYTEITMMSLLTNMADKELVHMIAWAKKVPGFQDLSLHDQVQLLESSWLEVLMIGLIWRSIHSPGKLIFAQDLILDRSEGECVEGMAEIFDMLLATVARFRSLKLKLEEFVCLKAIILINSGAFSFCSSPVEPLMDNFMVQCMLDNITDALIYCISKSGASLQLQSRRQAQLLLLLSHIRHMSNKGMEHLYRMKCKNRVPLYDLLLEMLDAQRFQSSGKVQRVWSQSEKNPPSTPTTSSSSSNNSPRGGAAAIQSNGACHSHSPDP
Procedure, shortened: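 HepG2 cells transiently transfected with a GAL4-UAS reporter and chimeric zebrafish ER-Gal4, dosed 24 h with 3 nM 6-alpha-fluorotestosterone present. Reporter mRNA measured by RT-PCR and capillary electrophoresis; gain of signal versus DMSO.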

[17] = test system: zebrafish Estrogen Receptor (ESR2B), gene 317733; test: ATG_zfER2b_XSP1: Attagene TRANS-FACTORIAL Multi-Species (XSP1) HepG2 Assay for zebrafish Estrogen Receptor (ESR2B) (AID 2283773)
Procedure, shortened: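 Human hepatoma HepG2, transiently transfected with multi-reporter units; exogenous zebrafish ESR2B-Gal4 activity measured. Exposure 24 h alongside 3 nM 6-alpha-fluorotestosterone to partly stimulate AR.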

[18] = test system: frog Estrogen Receptor (ESR2), gene 100174814; test: ATG_frER2_XSP1: Attagene TRANS-FACTORIAL Multi-Species (XSP1) HepG2 Assay for frog Estrogen Receptor (ESR2) (AID 2283774)
Procedure, shortened: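 Multiplexed TRANS-format reporter assay in human hepatoma HepG2: chimeric nuclear receptor-Gal4 activity reported as mRNA induction at 24 h, detected by fluorescent RT-PCR products on capillary electrophoresis and fitted upward from DMSO baseline.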

Structure (SMILES): Nc1cccnc1N
- outcome [1]: inactive

Structure (SMILES): Cc1ccc(O)c(-n2nc3ccccc3n2)c1
- outcome [1]: inactive
- outcome [2]: inactive
- outcome [3]: inactive
- outcome [4]: inactive
- outcome [5]: inactive
- outcome [6]: inactive
- outcome [7]: inactive
- outcome [8]: inactive
- outcome [9]: inactive
- outcome [10]: inactive
- AC50 [11]: 21 µM (active)
- AC50 [12]: 1.54 µM (active)

Structure (SMILES): O=C=NCc1cccc(CN=C=O)c1
- outcome [1]: inactive

Structure (SMILES): OCCCc1cccnc1
- outcome [1]: inactive

Structure (SMILES): CCCCCC/C=C/CCCCCCCC(=O)O
- outcome [1]: inactive
- outcome [2]: inactive
- outcome [3]: inactive
- outcome [4]: inactive
- outcome [5]: inactive
- outcome [6]: inactive
- outcome [7]: inactive
- outcome [8]: inactive
- outcome [9]: inactive

Structure (SMILES): N#Cc1ccccc1O
- outcome [1]: inactive

Structure (SMILES): O=C1C=CC(=O)N1c1ccc(Cc2ccc(N3C(=O)C=CC3=O)cc2)cc1
- AC50 [1]: 157 µM (active)
- AC50 [2]: 71 µM (active)
- AC50 [3]: 29.1 µM (active)
- outcome [4]: inactive
- outcome [5]: inactive
- AC50 [6]: 75.2 µM (active)
- AC50 [7]: 74.4 µM (active)
- AC50 [8]: 86.3 µM (active)
- AC50 [9]: 68 µM (active)

Structure (SMILES): Brc1ccccn1
- outcome [1]: inactive

Structure (SMILES): CC(C)OC=O
- outcome [1]: inactive
- outcome [2]: inactive
- outcome [3]: inactive
- outcome [4]: inactive
- outcome [5]: inactive
- outcome [6]: inactive
- outcome [7]: inactive
- outcome [8]: inactive
- outcome [9]: inactive
- outcome [10]: inactive
- outcome [11]: inactive
- outcome [12]: inactive

Structure (SMILES): CCN(CC)c1ccc(C=O)c(O)c1
- outcome [1]: inactive

Structure (SMILES): CCOC(C=C(C)CCC=C(C)C)OCC
- outcome [1]: inactive

Structure (SMILES): O=C(c1ccccc1)c1ccc(O)cc1O
- outcome [1]: inactive
- outcome [2]: inactive
- outcome [3]: inactive
- outcome [4]: inactive
- outcome [5]: inactive
- outcome [6]: inactive
- outcome [7]: inactive
- outcome [9]: inactive
- AC50 [10]: 6.04 µM (active) and 5.41 µM (active)
- outcome [11]: inactive
- outcome [12]: inactive
- AC50 [13]: 1.98 µM (active)
- AC50 [14]: 3.28 µM (active)
- outcome [15]: inactive
- AC50 [16]: 4.2 µM (active)
- AC50 [17]: 2.7 µM (active)
- AC50 [18]: 1.05 µM (active)
